{"source": "the supplement of paper PMC9950053", "note": "Counter-ions that a name gives are not always drawn."}
{"test_system": "Danio rerio larvae (5 dpf)", "assay": "combined optomotor response (time in upper well half, down vs up moving lines, periods 7-14) minus DMSO control (percentage points); higher = stronger optomotor response than DMSO larvae", "details": "10 µM; exposure time: 3 h pre-incubation + 3 h imaging", "experimental": "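Wild-type 5 dpf zebrafish larvae (n=48 per drug, 96-well plates, 28.5 °C) were exposed to Tocris FDA-approved library compounds at 10 µM (0.1% DMSO) for 3 h before and 3 h during imaging. Images were taken every 6 s during visual and acoustic stimuli, and larvae were tracked with Z-LaP Tracker. Each measure is the treated-group mean minus the DMSO control mean (n=844), in percentage points. This mapping covers compounds with 5-character plate codes.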"}
{"smiles": "COc1ccc(C(CN(C)C)C2(O)CCCCC2)cc1", "note": "(stereo unspecified) [Venlafaxine hydrochloride]", "combined optomotor response": -1.24}
